Data published in publication PMC11574364.

Experiments:
Assay in all cases: protein domain microarray probed with biotinylated miRNA; Domain array: 20 mM Tris-HCl pH 7.4, 200 mM KCl, 0.2 mM EDTA, 0.05% NP40, 2 ug/ul heparin, overnight 4 C. ORF array: PBS pH 7.0 with RNase inhibitor, 100 ng RNA; high values mean tight binding
Settings in all cases: ssRNA
CELF2(1-2) = CELF2(1-2) (Homo sapiens, UniProt O95319)
CELF4(1-2) = CELF4(1-2) (Homo sapiens, UniProt Q9BZC1)
BOLL = molecular target: T1, BOLL (Homo sapiens, UniProt Q8N9W6)
T1 sequence: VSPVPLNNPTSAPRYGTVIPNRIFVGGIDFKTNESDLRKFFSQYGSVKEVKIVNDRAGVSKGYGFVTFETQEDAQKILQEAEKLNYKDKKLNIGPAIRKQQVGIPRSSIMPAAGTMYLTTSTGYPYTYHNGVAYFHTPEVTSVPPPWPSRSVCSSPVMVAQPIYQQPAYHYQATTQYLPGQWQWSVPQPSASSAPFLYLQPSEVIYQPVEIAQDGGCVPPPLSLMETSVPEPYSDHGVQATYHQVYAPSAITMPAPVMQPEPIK

CELF1(1-2) = CELF1(1-2) (Homo sapiens, UniProt Q92879)
Chain of CELF1(1-2) (Q92879 1-210): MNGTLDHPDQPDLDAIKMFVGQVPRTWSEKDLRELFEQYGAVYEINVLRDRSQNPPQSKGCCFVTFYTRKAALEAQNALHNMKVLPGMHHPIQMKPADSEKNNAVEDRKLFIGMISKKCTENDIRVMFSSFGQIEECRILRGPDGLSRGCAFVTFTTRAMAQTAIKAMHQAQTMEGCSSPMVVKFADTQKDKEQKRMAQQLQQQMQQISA

CELF2(3) = CELF2(3) (Homo sapiens, UniProt O95319)
Chain of CELF2(3) (O95319 396-508): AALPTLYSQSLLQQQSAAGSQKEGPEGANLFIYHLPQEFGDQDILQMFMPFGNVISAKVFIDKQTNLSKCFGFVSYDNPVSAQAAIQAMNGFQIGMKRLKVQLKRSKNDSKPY

CELF1(3) = CELF1(3) (Homo sapiens, UniProt Q92879)
Chain of CELF1(3) (Q92879 370-486): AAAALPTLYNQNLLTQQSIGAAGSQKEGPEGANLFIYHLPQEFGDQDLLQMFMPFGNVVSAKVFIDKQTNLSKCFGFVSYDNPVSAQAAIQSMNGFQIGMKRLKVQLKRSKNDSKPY

A2BP1 = molecular target: T2, A2BP1 (Homo sapiens, UniProt Q9NWB1)
T2 sequence: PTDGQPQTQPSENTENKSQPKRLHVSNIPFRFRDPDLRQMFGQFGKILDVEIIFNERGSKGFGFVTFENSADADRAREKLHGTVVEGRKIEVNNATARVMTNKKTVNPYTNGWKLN

G3BP-2 = molecular target: T3, G3BP-2 (Homo sapiens, UniProt Q9UN86)
T3 sequence: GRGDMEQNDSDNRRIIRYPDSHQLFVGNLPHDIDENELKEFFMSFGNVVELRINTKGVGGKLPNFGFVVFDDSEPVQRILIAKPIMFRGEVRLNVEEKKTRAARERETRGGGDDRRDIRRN

Acinus(1) = molecular target: T4, Acinus(1) (Homo sapiens, UniProt Q9UKV3)
T4 sequence: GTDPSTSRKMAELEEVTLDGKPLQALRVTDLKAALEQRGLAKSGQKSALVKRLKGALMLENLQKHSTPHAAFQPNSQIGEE

CELF4(3) = CELF4(3) (Homo sapiens, UniProt Q9BZC1)
Chain of CELF4(3) (Q9BZC1 380-486): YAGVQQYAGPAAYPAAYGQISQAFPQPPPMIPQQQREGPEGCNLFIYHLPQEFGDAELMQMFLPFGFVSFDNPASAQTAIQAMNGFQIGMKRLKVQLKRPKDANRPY

Chain of CELF2(1-2) (O95319 19-241): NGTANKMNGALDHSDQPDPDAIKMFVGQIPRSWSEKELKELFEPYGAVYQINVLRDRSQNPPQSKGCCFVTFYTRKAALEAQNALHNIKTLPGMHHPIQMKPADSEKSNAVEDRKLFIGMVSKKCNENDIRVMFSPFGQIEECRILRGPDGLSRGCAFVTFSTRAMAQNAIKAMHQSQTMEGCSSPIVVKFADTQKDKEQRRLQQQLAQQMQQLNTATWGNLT
Chain of CELF4(1-2) (Q9BZC1 31-250): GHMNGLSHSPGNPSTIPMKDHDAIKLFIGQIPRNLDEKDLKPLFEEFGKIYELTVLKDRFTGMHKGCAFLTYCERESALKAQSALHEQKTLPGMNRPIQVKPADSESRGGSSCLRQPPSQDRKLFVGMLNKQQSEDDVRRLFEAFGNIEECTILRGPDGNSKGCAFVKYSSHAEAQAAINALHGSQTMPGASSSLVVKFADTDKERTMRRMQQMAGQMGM

UAGCUUAUCAGACUGAUGUUGA
binding signal (CELF2(1-2)): 21.3 ± 6.6 fluorescence intensity | binding signal (CELF4(1-2)): 20.5 ± 0.276 fluorescence intensity | binding signal (BOLL): 567 ± 57.8 fluorescence intensity | binding signal (CELF1(1-2)): 45.6 ± 13.3 fluorescence intensity | binding signal (CELF2(3)): 1040 ± 177 fluorescence intensity | binding signal (CELF1(3)): 1160 ± 14.2 fluorescence intensity | binding signal (A2BP1): 2210 ± 93.6 fluorescence intensity | binding signal (G3BP-2): 330 ± 22.3 fluorescence intensity

UGAGGUAGUAGGUUGUAUGGUU
binding signal (CELF2(1-2)): 79.94 ± 0.219 fluorescence intensity | binding signal (Acinus(1)): 162 ± 13.3 fluorescence intensity | binding signal (CELF4(1-2)): 96 ± 8.15 fluorescence intensity | binding signal (BOLL): 423 ± 34.1 fluorescence intensity | binding signal (CELF1(1-2)): 24.5 ± 18.4 fluorescence intensity | binding signal (CELF4(3)): 24.3 ± 1.9 fluorescence intensity | binding signal (CELF2(3)): 2750 ± 76 fluorescence intensity | binding signal (CELF1(3)): 2750 ± 97.5 fluorescence intensity | binding signal (A2BP1): 2938 ± 25.1 fluorescence intensity | binding signal (G3BP-2): 697 ± 11.7 fluorescence intensity

CAGUGCAAUGAUGAAAGGGCAU
binding signal (CELF2(1-2)): 48.3 ± 1.66 fluorescence intensity | binding signal (Acinus(1)): 130 ± 7.88 fluorescence intensity | binding signal (CELF4(1-2)): 68.5 ± 5.81 fluorescence intensity | binding signal (BOLL): 433.1 ± 0.594 fluorescence intensity | binding signal (CELF1(1-2)): 29.4 ± 2.27 fluorescence intensity | binding signal (CELF4(3)): 22.5 ± 0.509 fluorescence intensity | binding signal (CELF2(3)): 1010 ± 110 fluorescence intensity | binding signal (CELF1(3)): 1043.4 ± 0.00707 fluorescence intensity | binding signal (A2BP1): 3922 ± 30.6 fluorescence intensity | binding signal (G3BP-2): 1910 ± 49.7 fluorescence intensity

AGAGGUAGUAGGUUGCAUAGUU
binding signal (CELF2(1-2)): 63.2 ± 10.6 fluorescence intensity | binding signal (Acinus(1)): 144 ± 9.49 fluorescence intensity | binding signal (CELF4(1-2)): 73.4 ± 2.28 fluorescence intensity | binding signal (BOLL): 995 ± 54.2 fluorescence intensity | binding signal (CELF1(1-2)): 20.1 ± 13.8 fluorescence intensity | binding signal (CELF4(3)): 28.9 ± 2.98 fluorescence intensity | binding signal (CELF2(3)): 2420 ± 70.3 fluorescence intensity | binding signal (CELF1(3)): 2720 ± 64 fluorescence intensity | binding signal (A2BP1): 4220 ± 134 fluorescence intensity | binding signal (G3BP-2): 942 ± 20.8 fluorescence intensity

UGAGGUAGUAGGUUGUGUGGUU
binding signal (CELF2(1-2)): 156 ± 18.9 fluorescence intensity | binding signal (Acinus(1)): 330 ± 24.8 fluorescence intensity | binding signal (CELF4(1-2)): 241 ± 6.35 fluorescence intensity | binding signal (BOLL): 986 ± 65.6 fluorescence intensity | binding signal (CELF1(1-2)): 32.2 ± 23.1 fluorescence intensity | binding signal (CELF4(3)): 33.3 ± 4.99 fluorescence intensity | binding signal (CELF2(3)): 2850 ± 134 fluorescence intensity | binding signal (CELF1(3)): 2820 ± 118 fluorescence intensity | binding signal (A2BP1): 3130 ± 57 fluorescence intensity | binding signal (G3BP-2): 967 ± 16.3 fluorescence intensity

UGAGGUAGUAGGUUGUAUAGUU
binding signal (CELF2(1-2)): 29.8 ± 2.19 fluorescence intensity | binding signal (Acinus(1)): 37 ± 6.58 fluorescence intensity | binding signal (CELF4(1-2)): 30.5 ± 1.88 fluorescence intensity | binding signal (BOLL): 175 ± 17.3 fluorescence intensity | binding signal (CELF2(3)): 2178 ± 19.2 fluorescence intensity | binding signal (CELF1(3)): 2270 ± 106 fluorescence intensity | binding signal (A2BP1): 1110 ± 13.1 fluorescence intensity | binding signal (G3BP-2): 117 ± 15.5 fluorescence intensity
